Source: PubChem BioAssay (NCATS)
Records with an inconclusive call do not appear. Calls of active or inactive are those of the source. Calls come from the whole dose curve; as a rule, active = well fitted curve in the direction sought with a large enough effect; inconclusive = small, poorly fitted or top-dose-only effect, or another doubt; inactive = no such curve, though single readings can be large; an effect the other way counts as inactive or inconclusive.

Assays:
[1] = NS1 protein of Zika virus - qHTS assay to identify small molecule inhibitors in human HEK 293 cells (AID 1347053);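 note: series mostly up to about 46 µM; plate controls were infected untreated cells for no effect and uninfected cells for full effect; nearly all actives have a fitted effect of over 55% in size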
Outline: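 HEK 293; 20 h pre-culture, 37 C/5% CO2; cpd 1 h pre-infection; ZIKV MR766, MOI = 0.5, 24 h, 37 C; TR-FRET NS1 readout (two anti-NS1 Abs); norm. to no-virus vs infected.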

[2] = qHTS of pediatric cancer cell lines to identify multiple opportunities for drug repurposing: Primary screen for TC32 cells (AID 1347089); note: % is set by controls: 0 for no effect and ±100 for the full control effect; nearly all actives have a fitted effect of over 60% in size
Outline: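 TC32 cells, 500-1,000/well in growth medium, compound-treated 48 h at 37 °C; viability from CellTiter-Glo luminescence. Primary screen: MIPE 11-point (0.78 nM–46 µM final), NPC 8-point (0.59 nM–46 µM final); confirmatory at 11-point dilutions.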

[3] = qHTS of pediatric cancer cell lines to identify multiple opportunities for drug repurposing: Primary screen for DAOY cells (AID 1347090);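 note: series mostly up to about 46 µM; plate controls were DMSO for no effect and bortezomib for full effect; nearly all actives have a fitted effect of over 55% in size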
Outline: (§1)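 Cell viability, CellTiter-Glo luminescence; 500-1,000 cells/well, 8- or 11-point titration, 48 h compound exposure at 37 degrees C, 5% CO2. Controls: DMSO neutral, bortezomib 2.3 µM final as positive.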

[4] = qHTS of pediatric cancer cell lines to identify multiple opportunities for drug repurposing: Primary screen for A673 cells (AID 1347092); note: % is set by controls: 0 for no effect and ±100 for the full control effect; nearly all actives have a fitted effect of over 45% in size
Outline: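 A673 cells (500-1,000 cells/well) were treated 48 hours at 37 degrees C with compounds at 11-point (0.78 nM to 46 µM) or 8-point (0.59 nM to 46 µM) dilutions. Viability read by CellTiter-Glo luminescence; concentration-response curves fitted.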

[5] = qHTS of pediatric cancer cell lines to identify multiple opportunities for drug repurposing: Primary screen for SK-N-MC cells (AID 1347093);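 note: series mostly up to about 46 µM; plate controls were DMSO neutral control for no effect and bortezomib for full effect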
Outline: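 Metabolically active cells were quantified by ATP-dependent luminescence (CellTiter-Glo, 15 min at room temperature) following 48 h treatment. Cells had been plated at 500-1,000 per well and settled for 5 h beforehand.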

[6] = qHTS of pediatric cancer cell lines to identify multiple opportunities for drug repurposing: Primary screen for BT-37 cells (AID 1347094);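 note: series mostly up to about 57 µM; plate controls were DMSO for no effect and bortezomib for full effect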
Outline: (§2)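 Primary screen of approved and investigational compounds on cells in growth media at 37 degrees C, 5% CO2. MIPE set at 11-point and NPC set at 8-point dilutions; viability scored by ATP-based luminescence at 48 hours.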

[7] = qHTS of pediatric cancer cell lines to identify multiple opportunities for drug repurposing: Primary screen for NB-EBc1 cells (AID 1347095);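 note: plate controls were DMSO neutral control for no effect and bortezomib for full effect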
Outline: as §2

[8] = qHTS of pediatric cancer cell lines to identify multiple opportunities for drug repurposing: Primary screen for U-2 OS cells (AID 1347096);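 note: plate controls were DMSO wells for no effect and bortezomib positive control wells for full effect; nearly all actives have a fitted effect of over 50% in size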
Outline: (§3)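 Cells (500-1,000/well) rested 5 h, then received compounds for 48 h; metabolically active cells were measured by CellTiter-Glo luminescence. Final concentrations spanned up to 46 µM (MIPE, 11-point) or 0.59 nM-46 µM (NPC, 8-point) in primary screens, 11-point in follow-ups.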

[9] = qHTS of pediatric cancer cell lines to identify multiple opportunities for drug repurposing: Primary screen for Saos-2 cells (AID 1347097); note: % is set by controls: 0 for no effect and ±100 for the full control effect; nearly all actives have a fitted effect of over 40% in size
Outline: as §2

[10] = qHTS of pediatric cancer cell lines to identify multiple opportunities for drug repurposing: Primary screen for NB1643 cells (AID 1347099);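 note: plate controls were DMSO neutral control for no effect and bortezomib positive control for full effect; nearly all actives have a fitted effect of over 50% in size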
Outline: as §2

[11] = qHTS of pediatric cancer cell lines to identify multiple opportunities for drug repurposing: Primary screen for LAN-5 cells (AID 1347100);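 note: plate controls were DMSO neutral control for no effect and bortezomib positive control for full effect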
Outline: as §3

[12] = qHTS of pediatric cancer cell lines to identify multiple opportunities for drug repurposing: Primary screen for BT-12 cells (AID 1347101);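 note: plate controls were DMSO for no effect and bortezomib positive control for full effect; nearly all actives have a fitted effect of over 25% in size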
Outline: as §3

[13] = qHTS of pediatric cancer cell lines to identify multiple opportunities for drug repurposing: Primary screen for Rh18 cells (AID 1347102); note: % is set by controls: 0 for no effect and ±100 for the full control effect; nearly all actives have a fitted effect of over 65% in size
Outline: as §3

[14] = qHTS of pediatric cancer cell lines to identify multiple opportunities for drug repurposing: Primary screen for SJ-GBM2 cells (AID 1347091);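 note: plate controls were DMSO neutral control for no effect and bortezomib for full effect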
Outline: as §1

[15] = qHTS of pediatric cancer cell lines to identify multiple opportunities for drug repurposing: Primary screen for SK-N-SH cells (AID 1347098); note: % is set by controls: 0 for no effect and ±100 for the full control effect; nearly all actives have a fitted effect of over 65% in size
Outline: as §3

[16] = qHTS of pediatric cancer cell lines to identify multiple opportunities for drug repurposing: Primary screen for OHS-50 cells (AID 1347103);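 note: plate controls were DMSO neutral control for no effect and bortezomib positive control for full effect; nearly all actives have a fitted effect of over 40% in size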
Outline: as §3

C#C[C@]1(O)CC[C@H]2[C@@H]3CCc4cc(OC)ccc4[C@H]3CC[C@@]21C
inactive: Potency [1] | Potency [2] | Potency [3] | Potency [4] | Potency [5] | Potency [6] | Potency [7] | Potency [8] | Potency [9] | Potency [10] | Potency [11] | Potency [12] | Potency [13]

O=C(Nc1ccccc1)OCC(CN1CCCCC1)OC(=O)Nc1ccccc1 (stereo not drawn)
inactive: Potency [1] | Potency [2] | Potency [3] | Potency [5] | Potency [7] | Potency [8] | Potency [10]

COc1cc(NS(=O)(=O)c2ccc(N)cc2)ncn1
inactive: Potency [1] | Potency [2] | Potency [14] | Potency [4] | Potency [5] | Potency [6] | Potency [7] | Potency [8] | Potency [15] | Potency [10] | Potency [11] | Potency [12] | Potency [13] | Potency [16]

OC[C@H]1O[C@@H](Oc2ccc(O)cc2)[C@H](O)[C@@H](O)[C@@H]1O
inactive: Potency [1] | Potency [2] | Potency [14] | Potency [4] | Potency [5] | Potency [6] | Potency [7] | Potency [8] | Potency [15] | Potency [10] | Potency [11] | Potency [12] | Potency [13]

CCN[C@@H]1C[C@H](N)[C@@H](OC2OC(CN)=CCC2N)[C@H](O)[C@H]1O[C@H]1OC[C@](C)(O)[C@H](NC)[C@H]1O (stereo partly drawn)
inactive: activity change, negative = inhibition [1] -23.1% [at 0.593 µM] | activity change, negative = cytotoxic [2] 2.31% [at 0.594 µM] | activity change, negative = cytotoxic [3] 1.01% [at 0.597 µM] | activity change, negative = cytotoxic [4] -2.55% [at 0.597 µM] | activity change, negative = cytotoxic [5] -24.4% [at 0.597 µM] | activity change, negative = cytotoxic [6] 5.98% [at 0.745 µM] | activity change, negative = cytotoxic [7] -22.3% [at 0.597 µM] | activity change, negative = cytotoxic [8] 2.58% [at 0.597 µM] | activity change, negative = cytotoxic [15] -5.21% [at 0.741 µM] | activity change, negative = cytotoxic [10] 4.64% [at 0.597 µM] | activity change, negative = cytotoxic [11] -0.753% [at 0.597 µM] | activity change, negative = cytotoxic [12] 7.6% [at 0.745 µM] | activity change, negative = cytotoxic [13] 7.22% [at 0.597 µM] | activity change, negative = cytotoxic [16] 0.649% [at 0.73 µM]

C=C[C@@]1(C)CC(=O)[C@]2(O)[C@@]3(C)[C@@H](O)CCC(C)(C)[C@@H]3[C@H](O)[C@H](OC(C)=O)[C@@]2(C)O1
inactive: Potency [1] | Potency [2] | Potency [14] | Potency [4] | Potency [5] | Potency [6] | Potency [7] | Potency [8] | Potency [9] | Potency [15] | Potency [10] | Potency [11] | Potency [12] | Potency [13]

OCCOCCN1CCN(C2=Nc3ccccc3Sc3ccccc32)CC1
inactive: Potency [1] | Potency [2] | Potency [3] | Potency [4] | Potency [5] | Potency [6] | Potency [7] | Potency [8] | Potency [15] | Potency [10] | Potency [11] | Potency [12] | Potency [13]
